Test results from PubChem BioAssay AID2734 (National Center for Advancing Translational Sciences (NCATS), 2010).
Records with an inconclusive call do not appear. Calls of active or inactive are those of the source. Calls come from the whole dose curve; as a rule, active = well fitted inhibition curve with a large enough effect; inconclusive = small, poorly fitted or top-dose-only effect, or effect the other way; inactive = no such curve, though single readings can be large or run the other way.

Test: High Content Assay for Compounds that inhibit the Assembly of the Perinucleolar Compartment: DNA Intercalation/PicoGreen Displacement Assay
Details: fluorescence (intercalation counter-screen); series mostly up to 57.1 µM
Description: High Content Assay for Compounds that inhibit the Assembly of the Perinucleolar Compartment
NIH Chemical Genomics Center [NCGC]
NIH Molecular Libraries Probe Centers Network [MLPCN]
Assay Submitter (PI): Sui Huang, Northwestern University, Feinberg School of Medicine, Cell and Molecular Biology, Chicago, Illinois.
The perinucleolar compartment (PNC) is a non-membrane-bound nuclear subdomain that is associated with but structurally distinct from the nucleolus. The PNC is a heritable trait, in which the number of PNCs per cell in daughter cells often mimics that of their mother cells. The PNC is heterogeneous in shape, is stable through interphase, disassembles during mitosis, and reassembles in early G1. […]
Therefore, we conducted a DNA intercalation/displacement assay on the lead candidates in order to exclude compounds with this mechanism of action. […] Compounds which displace the dye will decrease fluorescence intensity and were considered DNA intercalators/displacers. In order to rule out potential fluorescence artifacts, a measurement of compound plus DNA only was also calculated. […]
4. A baseline signal was measured using an Envision PMT based plate reader using a 488 nm excitation filter and a 520 nm emission filter. […]
6. Plates were incubated at 37 C for 10 minutes prior to being read on the envision plate reader. […]

| Structure (SMILES) | outcome |
| --- | --- |
| CCC(=NCc1cc(OC)cc(OC)c1)c1c(O)n(C)c(=O)n(C)c1=O | inactive |
| Cc1c2ccncc2c(C)c2c1[nH]c1ccccc12 | inactive |
